Compound activity as filed in PubChem BioAssay.
SARS PLpro yeast-1: SARS-CoV PLP inhibition in yeast; S. cerevisiae expressing SARS-CoV PLpro, growth rescue; Potency, µM (highest dose often 32.9 µM), for the others: at the top dose activity, positive = growth rescue, usual class: activators; actives 0.19% (n = 330,000); calls by dose curve; note: potency is the fitted concentration of half-maximal effect; 0% is about no effect; nearly all actives have a fitted effect of over 55% in size
AmpC detergent: blocks E. coli AmpC beta-lactamase in detergent assay; AmpC hydrolysis of nitrocefin, absorbance 480 nm, 0.01% Triton; Potency, µM (top dose mostly 114 µM), for inactives: at the top dose activity change, negative = inhibition, usual class: inhibitors; actives 0.041% (n = 370,000); AID 485294;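 note: potency is the fitted concentration of half-maximal effect; 0% = no-compound wells and -100% = no-enzyme wells; nearly all actives have a fitted effect of over 25% in size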
Target sequence (P00811 whole entry, looked up): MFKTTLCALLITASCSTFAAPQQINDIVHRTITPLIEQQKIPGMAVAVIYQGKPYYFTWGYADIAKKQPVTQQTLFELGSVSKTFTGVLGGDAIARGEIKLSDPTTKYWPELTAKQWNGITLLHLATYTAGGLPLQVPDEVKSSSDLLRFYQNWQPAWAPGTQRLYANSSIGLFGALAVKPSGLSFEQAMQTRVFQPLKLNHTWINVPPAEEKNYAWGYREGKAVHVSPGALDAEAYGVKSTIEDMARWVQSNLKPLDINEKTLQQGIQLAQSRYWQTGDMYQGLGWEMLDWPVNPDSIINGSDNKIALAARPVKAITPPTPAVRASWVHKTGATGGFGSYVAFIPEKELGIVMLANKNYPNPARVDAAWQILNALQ
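AmpC (5.3 nM in the dispensed reagent) in 20 mM phosphate pH 7.0 with 0.01% (detergent screen) or 0.0001% Triton X-100 was preincubated with compounds for 15 min at room temperature. Nitrocefin was then added from an 800 uM solution, and hydrolysis was followed at 480 nm.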
AmpC inh no detg: AmpC beta-lactamase inhibition without detergent | P00811 | AmpC nitrocefin hydrolysis, absorbance 480 nm, 0.0001% Triton | Potency, µM (top dose mostly 57.1 µM), without a hit: at the top dose activity change, negative = inhibition, usual class: inhibitors | actives 0.52% (n = 330,000);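 note: potency is the fitted concentration of half-maximal effect; plate controls were no compound for no effect and no enzyme for full effect; nearly all actives have a fitted effect of over 20% in size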
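20 mM phosphate pH 7.0 + 0.01% (detergent screen) or 0.0001% Triton X-100; 5.3 nM AmpC reagent; cpd preinc 15 min RT; nitrocefin (800 uM stock) to start; A480 q20 s × 4 min; Activity was normalised to no-enzyme and no-compound control wells.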
Vaccinia Venus: inhibitors of vaccinia virus (Venus reporter) | Vaccinia virus Venus reporter expression, fluorescence | Potency, µM (series often up to 36.5 µM), inactives show at the highest dose activity change, negative = inhibition, most hits filed as inhibitors | actives 0.46% (n = 330,000); calls by dose curve; tested in A549 cells; note: potency is the fitted concentration of half-maximal effect; % is set by controls: 0 for no effect and ±100 for the full control effect; nearly all actives have a fitted effect of over 30% in size
Vaccinia mCherry: inhibitors of vaccinia virus infection (mCherry reporter signal) | Vaccinia virus mCherry reporter infection, fluorescence | Potency, µM (highest dose often 36.5 µM), without a hit: at the top dose activity change, negative = inhibition, most hits filed as inhibitors | actives 0.63% (n = 310,000); calls by dose curve; tested in A549 cells; note: potency is the fitted concentration of half-maximal effect; % is set by controls: 0 for no effect and ±100 for the full control effect; nearly all actives have a fitted effect of over 35% in size
SARS PLpro yeast-2: Inhibits SARS-CoV PLP in yeast, hit validation | actives 19% (n = 1,000) | shares compounds with SARS PLpro yeast-1 | yeast expressing SARS-CoV PLpro, growth phenotype rescue | calls only; call rule not given here
Starred values were filed as active, the others as inactive; [ ] = another dose, or the depositor's remark. Rows were chosen to be rich in hits. Some 1.3% of all compounds tested hit in one or more screens of this group. Unless noted, calls come from the whole dose curve; as a rule, active = well fitted curve in the direction sought with a large enough effect; inconclusive = small, poorly fitted or top-dose-only effect, or another doubt; inactive = no such curve, though single readings can be large; an effect the other way counts as inactive or inconclusive.

`NC(=S)N/N=C/c1ccc2c(c1)OCCO2` gave SARS PLpro yeast-1 14µM*, AmpC detergent 4%, AmpC inh no detg -17%, Vaccinia Venus 10µM*, Vaccinia mCherry 11µM* and SARS PLpro yeast-2 active.
Screening O=C1Nc2ccccc2C1Cc1ccccc1 (configuration not stated) returned SARS PLpro yeast-1 -1%, AmpC detergent 5%, AmpC inh no detg -18%, Vaccinia Venus -1% and Vaccinia mCherry -3%.
Screening Cc1onc(-c2ccccc2)c1C(=O)NC(=S)NNC(=O)c1ccc(O)cc1O returned SARS PLpro yeast-1 14µM*, AmpC detergent 1%, AmpC inh no detg -49%, Vaccinia Venus -21%, Vaccinia mCherry -9% and SARS PLpro yeast-2 active.
Cc1[nH]n(-c2ccccc2)c(=O)c1/C=N\NC(=O)C1COc2ccccc2O1 (configuration not stated) was read as SARS PLpro yeast-1 10µM*, AmpC detergent -1%, AmpC inh no detg -43%, Vaccinia Venus -24%, Vaccinia mCherry -19% and SARS PLpro yeast-2 inactive.
For O=C1CCN(Cc2cccn2-c2ccccn2)CCN1Cc1ccccc1C(F)(F)F the results were Vaccinia Venus 11% and Vaccinia mCherry -14%.
Cc1onc(-c2ccccc2)c1C(=O)NC(=S)NNC(=O)c1ccccc1O was read as SARS PLpro yeast-1 4.5µM*, AmpC detergent -12%, AmpC inh no detg -34%, Vaccinia Venus inconclusive, Vaccinia mCherry inconclusive and SARS PLpro yeast-2 inactive.
Screening Cc1cccc(NC(=O)c2nc[nH]c2C(=O)N[C@H](C)c2ccccc2)c1 returned SARS PLpro yeast-1 4%, AmpC detergent 1%, AmpC inh no detg 5%, Vaccinia Venus inconclusive and Vaccinia mCherry 28µM*.
Screening COc1ccc(CCNC(=O)c2ccc3c(c2)OCO3)cc1 returned SARS PLpro yeast-1 0%, AmpC detergent inconclusive, AmpC inh no detg -13%, Vaccinia Venus -7% and Vaccinia mCherry inactive.
`Cc1cc(C)n(Cc2cccc(C(=O)NCC3Cc4cccc(-c5ncccn5)c4O3)c2)n1` (configuration not stated) gave Vaccinia Venus -4% and Vaccinia mCherry -6%.
For COc1ccc(-c2nnc(SCC(=O)c3[nH]c(C)c(C(C)=O)c3C)o2)cc1 the results were SARS PLpro yeast-1 -3%, AmpC detergent 3%, AmpC inh no detg -28%, Vaccinia Venus -2% and Vaccinia mCherry -4%.
Screening CC(=O)NC(c1cccc([N+](=O)[O-])c1)c1ccc2cccnc2c1O (configuration not stated) returned SARS PLpro yeast-1 1.1µM*, AmpC detergent 0%, AmpC inh no detg 17%, Vaccinia Venus inconclusive, Vaccinia mCherry inconclusive and SARS PLpro yeast-2 inactive.
For c1ccc(-c2cc(-c3ccccc3)[n+](-c3ccccc3)c(-c3ccccc3)c2)cc1 the results were SARS PLpro yeast-1 1%, AmpC detergent 3%, AmpC inh no detg 21%, Vaccinia Venus inconclusive and Vaccinia mCherry -40%.
Screening CCc1ccc(Oc2cc(C)nc(N)n2)cc1 returned SARS PLpro yeast-1 16µM*, AmpC detergent -8%, AmpC inh no detg -26% and SARS PLpro yeast-2 inactive.
CCCC(=O)NC(c1cccs1)c1cc([N+](=O)[O-])c2cccnc2c1O (configuration not stated) was read as AmpC detergent inconclusive, AmpC inh no detg -35%, Vaccinia Venus -26%, Vaccinia mCherry inconclusive and SARS PLpro yeast-2 inactive.
O=C(O)c1ccccc1C(=O)Nc1cccc([N+](=O)[O-])c1 was read as SARS PLpro yeast-1 1%, AmpC detergent -4%, AmpC inh no detg -3%, Vaccinia Venus -4% and Vaccinia mCherry inactive.
`C/C(=N\NC(=O)c1cc(-c2cccnc2)nc2ccccc12)c1ccccc1O` gave SARS PLpro yeast-1 10µM*, AmpC detergent -21%, AmpC inh no detg 6%, Vaccinia Venus inconclusive, Vaccinia mCherry inconclusive and SARS PLpro yeast-2 active.
O=C1NC(=O)N(Cc2ccccc2)C(=O)/C1=C\c1ccco1 was read as SARS PLpro yeast-1 2%, AmpC detergent -15%, AmpC inh no detg -26%[11.4 µM], Vaccinia Venus 33% and Vaccinia mCherry 21%.
COc1ccc(OC)c(-c2csc(NC(=O)Cc3ccc(OC)c(OC)c3)n2)c1 was read as SARS PLpro yeast-1 -1%, AmpC detergent 0%, AmpC inh no detg 48%, Vaccinia Venus 0% and Vaccinia mCherry 7%.
For Cc1nc2ccccc2n1/N=C/c1ccc([N+](=O)[O-])s1 the results were SARS PLpro yeast-1 -30%, AmpC detergent 0%, AmpC inh no detg -18%, Vaccinia Venus -19% and Vaccinia mCherry -30%.
CC(=O)Nc1ccc(S(=O)(=O)Nc2nnc(C)s2)cc1 was read as Vaccinia Venus -5% and Vaccinia mCherry inactive.
Screening CCn1c(-c2ccccc2F)nc2cc(NC(C)=O)cc(C(=O)N3CCNC(=O)C3CC(=O)OC)c21 (configuration not stated) returned Vaccinia Venus -10% and Vaccinia mCherry -14%.
`NC(=S)N/N=C\c1ccccc1OCc1ccccc1` gave SARS PLpro yeast-1 11µM*, AmpC detergent -11%, AmpC inh no detg -39%, Vaccinia Venus 2.5µM*, Vaccinia mCherry inconclusive and SARS PLpro yeast-2 active.
`O=C(Nc1ccc(N2CCOCC2)cc1)c1cc(-n2cnnc2)ccc1Cl` gave SARS PLpro yeast-1 3%, AmpC detergent -9%, AmpC inh no detg -20%, Vaccinia Venus -9% and Vaccinia mCherry -2%.
For O=C(Nc1ccccc1N1CCOCC1)c1ccccc1[N+](=O)[O-] the results were SARS PLpro yeast-1 2%, AmpC detergent 1% and AmpC inh no detg -24%.
`O=C(N/N=C/C1CC=CCC1)c1ccc(Cl)cc1O` (configuration not stated) gave SARS PLpro yeast-1 11µM*, AmpC detergent 6%, AmpC inh no detg -19%, Vaccinia Venus -7%, Vaccinia mCherry -5% and SARS PLpro yeast-2 inactive.
`CCOC(=O)N1CCN(S(=O)(=O)c2ccc(C(=O)NNc3nc4c(C)cccc4s3)cc2)CC1` gave SARS PLpro yeast-1 7.9µM*, AmpC detergent inconclusive, AmpC inh no detg -22%, Vaccinia Venus -20%, Vaccinia mCherry -10% and SARS PLpro yeast-2 active.
For Cc1c(C(=O)N(C)Cc2nccs2)sc2ncnc(NCC3CCCO3)c12 (configuration not stated) the results were Vaccinia Venus -7% and Vaccinia mCherry -9%.
C=CCNC(=S)N/N=C(\C)c1ccccn1 was read as SARS PLpro yeast-1 -38%, AmpC detergent -3% and AmpC inh no detg -12%.
Screening Cc1ncsc1CCC(=O)N1CCCC(c2nc(-c3ccncc3)ncc2-c2ccccc2)C1 (configuration not stated) returned Vaccinia Venus -14% and Vaccinia mCherry -25%.
